Measured values taken from PubChem BioAssay AID651 (University of Pittsburgh Molecular Library Screening Center, 2007).
Among all 1,000 compounds or so, about 390 (39%) were called active. Not shown: some 8% with an inconclusive outcome. Not all results are given here. A number with no mark means an inactive call. Rule as the data show it: active = inhibition above about 48%; inconclusive = no clear call, values can overlap the other calls; inactive = below that.

The compounds below were run against Gag-Pol polyprotein (Human immunodeficiency virus type 1 group M subtype B (isolate HXB2)) (UniProt P04585) (assay: HIV-1 RT RNase H inhibitors, retest, confirmation, biochemical (AID 651)). Conditions: Recombinant RT RNase H, fluorescent RNA/DNA duplex cleavage; at 10 µM; active compounds read high.
In the case of `Cc1ccnc(-n2sc3ccccc3c2=O)n1`, the inhibition is reported as 60% (active). `CCOC(=O)N1CCN(CC(=O)c2ccc3c(c2)CCN3)CC1` showed an inhibition of 15.5%. `c1ccc(Cc2nn3c(Cn4cnc5ccccc54)nnc3s2)cc1` was tested, and the inhibition was 59.7% (active). With `CCOC(=O)c1sc(=S)n2c1[nH]c(=O)c1ccc(C(=O)OC)cc12` the inhibition was 73.8% (active). Compound `CCN(CC)S(=O)(=O)c1ccc2nc(COC(=O)c3n[nH]c4ccccc34)[nH]c2c1` has an inhibition of 29.7%. Compound `COc1ccc(CCn2c(=N)c(C(=O)NCc3ccco3)cc3c(=O)n4cccc(C)c4nc32)cc1` has an inhibition of 1.96%. `COC(=O)Nc1nc2ccc(Sc3ccccc3)cc2[nH]1` showed an inhibition of 33.9%. `Cc1ccnc(N2CCCC(C(=O)Nc3cc(F)ccc3C)C2)n1` (stereo not given) showed an inhibition of 9.38%. For `Cc1cccc(-n2c(N)c(C(=O)N3CCN(C)CC3)sc2=S)c1`, the inhibition was 67% (active). `Cc1ccc(-n2c(N)c(C(=O)N3CCOCC3)sc2=S)c(C)c1` was tested, and the inhibition was -4.07%. For `CCCCCn1c(SCCC(C)C)nc2c1c(=O)[nH]c(=O)n2C`, the inhibition was 17.3%. With `CCc1nnc(NC(=O)CSc2nnc(COc3ccc(C#N)cc3)n2-c2ccccc2)s1` the inhibition was 19.2%. For `c1ccc(CSc2nnc(-c3ccco3)c(-c3ccco3)n2)cc1`, the inhibition was 42.2%. For `COc1cccc(-c2nnc(NC(=O)c3ccc(S(=O)(=O)N(CC(C)C)CC(C)C)cc3)o2)c1`, the inhibition was 74.9% (active). With `CCCc1nc2ccccc2c(=O)n1/N=C/c1ccc(O)c(O)c1` the inhibition was 74.1% (active). With `CN(c1ccccc1)c1ccc(/C=c2\s/c(=C(/C#N)C(=O)C(C)(C)C)n(Cc3ccco3)c2=O)cc1` the inhibition was 50.5% (active). With `Fc1ccc(-c2nnc3sc(-c4ccc5c(c4)OCO5)nn23)cc1` the inhibition was 94.9% (active). With `CC1CCc2c(sc(NC(=O)c3ccc(Cn4cc(Br)cn4)o3)c2C(N)=O)C1` (stereo not given) the inhibition was 59.9% (active). Compound `COC(=O)C1=C(C)NC2=C(C(=O)c3ccccc32)C1c1ccc(-c2ccc(C(=O)O)cc2)o1` (stereo not given) has an inhibition of 5.29%. `CCCCOC(=O)CNc1nnc(SCC(=O)OCC)[nH]c1=O` showed an inhibition of 43.7%. With `CCCc1nnc(NC(=O)CN2C(=O)c3ccccc3S2(=O)=O)s1` the inhibition was 60.4% (active). In the case of `COc1ccc(Nc2oc(-c3ccccc3Cl)nc2C#N)cc1`, the inhibition is reported as 3.03%. `Cc1ccc2c(c1)sc1ncc(NC(=O)c3ccccc3)c(=O)n12` gave an inhibition of 46.4%. `Cc1cc(C(F)(F)F)nn1-c1nc(-c2ccco2)cc(C(F)(F)F)n1` was tested, and the inhibition was 38%. Compound `CCCC(=O)N1CCc2[nH]c3ccccc3c2C1` has an inhibition of -2.83%. With `O=C(NCc1ccccn1)c1ccc2nc(-c3ccco3)c(-c3ccco3)nc2c1` the inhibition was 2.46%. `COc1ccc(Cc2nnc(NC(=O)Cc3cccs3)s2)cc1` showed an inhibition of 22.2%. Work on `CC(C)CNC(=O)C1CCCN(S(=O)(=O)c2ccc(-n3cnnn3)cc2)C1` (stereo not given) yielded an inhibition of 40.6%. With `Nc1ccc(-c2nnc(-c3ccc(-c4ccccc4)cc3)o2)cc1` the inhibition was 63.3% (active). For `O=C(Nc1cc(N2CCOCC2)ncn1)NC1(C(F)(F)F)Oc2ccc(Cl)cc2O1` (stereo not given), the inhibition was -8.24%. `Cc1csc(NC(=O)NC2(C(F)(F)F)Oc3ccccc3O2)n1` showed an inhibition of 33.8%. With `Cc1ccc2cccc(O)c2[n+]1[O-]` the inhibition was 43.9%. For `COc1ccc(N2C(=O)CN=C2Nc2cccc(C)c2C)cc1OC`, the inhibition was 42.9%. With `COc1cc(C(=O)Nc2oc(-c3ccccc3)c(-c3ccccc3)c2C#N)cc(OC)c1OC` the inhibition was 53.6% (active). With `CCC1=[N+]([O-])C(C)(/C(C)=N\O)N(O)C1(C)C` (stereo not given) the inhibition was 32%. For `CCN(CC)c1ccc2oc(=O)c(C)nc2c1`, the inhibition was 0.308%. With `O=C(Nc1nc(-c2ccncc2)cs1)C1COc2ccccc2O1` (stereo not given) the inhibition was 69.2% (active). `CCOc1ccc2[nH]c(=O)c(CN(CCCO)C(C)=O)cc2c1` gave an inhibition of 15.8%. With `CC(C)C1N=C2c3ccccc3N=C(SCC(=O)c3ccc(O)c(O)c3)N2C1=O` (stereo not given) the inhibition was 64.7% (active). With `COc1ccc(OC)c(Nc2nc(-c3ccc(O)c(O)c3)cs2)c1` the inhibition was 77.2% (active). In the case of `Cc1nc(C)c(C(=O)Nc2cccc(C)c2C)o1`, the inhibition is reported as 14.1%. `CCC(C)Sc1nc2c(c(=O)[nH]c(=O)n2C)n1CC(O)COc1cccc2ccccc12` (stereo not given) was tested, and the inhibition was 68.7% (active). Work on `Cc1ccc(-n2nc(-c3ccco3)cc2C(=O)NCc2cccnc2)cc1` yielded an inhibition of -3.12%. Work on `CCc1c(C)[nH]c(=S)c(C#N)c1C` yielded an inhibition of -2.67%. With `NC(=O)Cn1c(=O)oc2ccccc21` the inhibition was 35.5%. `Cc1noc(C)c1CSc1nc2cc(S(=O)(=O)N3CCOCC3)ccc2o1` was tested, and the inhibition was 61% (active). For `Fc1ccc(-c2ccc(-c3nn4c(-c5ccco5)nnc4s3)o2)cc1`, the inhibition was 48.4% (active). `COC(=O)N(c1ccc(OC)cc1)P1(=S)OCCC(C)O1` (stereo not given) was tested, and the inhibition was 57.7% (active). `CCC(C)(C)NC(=O)C(c1cccn1C)N(Cc1ccc(C)cc1)C(=O)Cn1nnc2ccccc21` (stereo not given) was tested, and the inhibition was -5.01%. Work on `Clc1ccccc1CSc1nnc(-c2ccco2)c(-c2ccco2)n1` yielded an inhibition of 18.5%.
